# Data: PubChem BioAssay AID1159580 (chemical genetic matrix, 2015)
# In all, about 5,500 compounds went through this assay and about 2,000 (36%) were called active. Not shown: some 18% with an inconclusive outcome. The list shows a part of the results. Unmarked numbers belong to inactive results. No stated cut-off is given here; in the data, active means normalized growth mostly below about 0.91 (no sharp cut-off); inconclusive means no clear call, values can overlap the other calls; inactive means mostly above about 0.92.
# Assay: chemical genetic growth profiling, strain panel (AID 1159580);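 further: tested at 20 µM; growth read once vehicle control cultures reached saturation at 30 °C; 1 = growth at the plate median or of vehicle wells; lower values mean less growth of the strain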
# Settings: growth OD
structure (smiles),measurement,setting,value
OC(Cn1cncn1)(Cn1cncn1)c1ccc(F)cc1F,normalized growth,"S. cerevisiae deletion strains, locus YJL187C, strain SWE1, active compounds read low",1
same,normalized growth,"S. cerevisiae deletion strains, locus YJR043C, strain POL32, active compounds read low",0.988
same,normalized growth,"S. cerevisiae deletion strains, locus YJR075W, strain HOC1, active compounds read low",1.01
same,normalized growth,"S. cerevisiae deletion strains, locus YKL009W, strain mrt4, active compounds read low",0.994
same,normalized growth,"S. cerevisiae deletion strains, locus YKL068W, active compounds read low",0.996
same,normalized growth,"S. cerevisiae deletion strains, locus YKL085W, strain MDH1 (second series), active compounds read low",0.985
same,normalized growth,"S. cerevisiae deletion strains, locus YKL085W, strain MDH1, active compounds read low",0.985
same,normalized growth,"S. cerevisiae deletion strains, locus YKL160W, strain elf1, active compounds read low",0.992
same,normalized growth,"S. cerevisiae deletion strains, locus YKL190W, strain CNB1, active compounds read low",0.997
same,normalized growth,"S. cerevisiae deletion strains, locus YKR001C, strain vps1, active compounds read low",1.05
same,normalized growth,"S. cerevisiae deletion strains, locus YKR026C, strain gcn3, active compounds read low",0.999
same,normalized growth,"S. cerevisiae deletion strains, locus YKR091W, strain srl3, active compounds read low",1.01
same,normalized growth,"S. cerevisiae deletion strains, locus YLL001W, strain dnm1, active compounds read low",1.01
same,normalized growth,"S. cerevisiae deletion strains, locus YLL026W, active compounds read low",0.999
same,normalized growth,"S. cerevisiae deletion strains, locus YLL041C, strain sdh2, active compounds read low",1.01
same,normalized growth,"S. cerevisiae deletion strains, locus YLR027C, strain aat2, active compounds read low",1
same,normalized growth,"S. cerevisiae deletion strains, locus YLR039C, strain RIC1, active compounds read low",0.635 (active)
same,normalized growth,"S. cerevisiae deletion strains, locus YLR058C, strain SHM2, active compounds read low",1
same,normalized growth,"S. cerevisiae deletion strains, locus YLR102C, strain apc9, active compounds read low",1
same,normalized growth,"S. cerevisiae deletion strains, locus YLR221C, strain rsa3, active compounds read low",0.996
same,normalized growth,"S. cerevisiae deletion strains, locus YLR258W, strain gsy2, active compounds read low",1
same,normalized growth,"S. cerevisiae deletion strains, locus YLR262C, strain YPT6 (second series), active compounds read low",0.465 (active)
same,normalized growth,"S. cerevisiae deletion strains, locus YLR262C, strain YPT6, active compounds read low",0.634
same,normalized growth,"S. cerevisiae deletion strains, locus YLR268W, strain sec22, active compounds read low",0.969
same,normalized growth,"S. cerevisiae deletion strains, locus YLR320W, strain mms22, active compounds read low",0.956
same,normalized growth,"S. cerevisiae deletion strains, locus YLR330W, strain CHS5, active compounds read low",0.99
same,normalized growth,"S. cerevisiae deletion strains, locus YLR342W, strain FKS1 (second series), active compounds read low",1
same,normalized growth,"S. cerevisiae deletion strains, locus YLR342W, strain FKS1, active compounds read low",1.01
same,normalized growth,"S. cerevisiae deletion strains, locus YLR357W, strain rsc2, active compounds read low",1.02
same,normalized growth,"S. cerevisiae deletion strains, locus YLR370C, strain arc18, active compounds read low",1
same,normalized growth,"S. cerevisiae deletion strains, locus YLR371W, strain rom2, active compounds read low",1
same,normalized growth,"S. cerevisiae deletion strains, locus YLR384C, strain iki3, active compounds read low",1
same,normalized growth,"S. cerevisiae deletion strains, locus YLR418C, strain cdc73, active compounds read low",1.01
same,normalized growth,"S. cerevisiae deletion strains, locus YML016C, strain PPZ1, active compounds read low",0.998
same,normalized growth,"S. cerevisiae deletion strains, locus YML032C, strain rad52, active compounds read low",0.995
same,normalized growth,"S. cerevisiae deletion strains, locus YML120C, strain ndi1, active compounds read low",1
same,normalized growth,"S. cerevisiae deletion strains, locus YML124C, strain tub3, active compounds read low",1
same,normalized growth,"S. cerevisiae deletion strains, locus YMR058W, strain fet3, active compounds read low",0.987
same,normalized growth,"S. cerevisiae deletion strains, locus YMR078C, strain ctf18, active compounds read low",0.992
same,normalized growth,"S. cerevisiae deletion strains, locus YMR125W, strain sto1, active compounds read low",1.03
same,normalized growth,"S. cerevisiae deletion strains, locus YMR129W, active compounds read low",1.01
same,normalized growth,"S. cerevisiae deletion strains, locus YMR205C, strain PFK2, active compounds read low",0.988
same,normalized growth,"S. cerevisiae deletion strains, locus YMR223W, strain ubp8, active compounds read low",0.98
same,normalized growth,"S. cerevisiae deletion strains, locus YMR231W, strain pep5, active compounds read low",0.943
same,normalized growth,"S. cerevisiae deletion strains, locus YMR263W, strain SAP30, active compounds read low",0.988
same,normalized growth,"S. cerevisiae deletion strains, locus YMR307W, strain GAS1, active compounds read low",1.25
same,normalized growth,"S. cerevisiae deletion strains, locus YNL067W, strain RPL9B, active compounds read low",1.03
same,normalized growth,"S. cerevisiae deletion strains, locus YNL071W, strain lat1, active compounds read low",1
same,normalized growth,"S. cerevisiae deletion strains, locus YNL128W, strain TEP1, active compounds read low",0.965
same,normalized growth,"S. cerevisiae deletion strains, locus YNL209W, strain ssb2, active compounds read low",1.01
same,normalized growth,"S. cerevisiae deletion strains, locus YNL233W, strain BNI4, active compounds read low",1.01
same,normalized growth,"S. cerevisiae deletion strains, locus YNL248C, strain rpa49, active compounds read low",0.994
same,normalized growth,"S. cerevisiae deletion strains, locus YNL250W, strain rad50, active compounds read low",0.976
same,normalized growth,"S. cerevisiae deletion strains, locus YNL271C, strain bni1, active compounds read low",0.98
same,normalized growth,"S. cerevisiae deletion strains, locus YNL298W, strain CLA4, active compounds read low",0.958
same,normalized growth,"S. cerevisiae deletion strains, locus YNL307C, strain MCK1, active compounds read low",1.01
same,normalized growth,"S. cerevisiae deletion strains, locus YNL322C, strain KRE1 (second series), active compounds read low",0.996
same,normalized growth,"S. cerevisiae deletion strains, locus YNR049C, strain mso1, active compounds read low",1.01
same,normalized growth,"S. cerevisiae deletion strains, locus YNR052C, strain pop2, active compounds read low",0.979
same,normalized growth,"S. cerevisiae deletion strains, locus YOL006C, strain TOP1, active compounds read low",0.971
same,normalized growth,"S. cerevisiae deletion strains, locus YOL012C, strain htz1",1.07
same,normalized growth,"S. cerevisiae deletion strains, locus YOL147C, strain pex11, active compounds read low",1.01
same,normalized growth,"S. cerevisiae deletion strains, locus YOR001W, strain rrp6, active compounds read low",0.994
same,normalized growth,"S. cerevisiae deletion strains, locus YOR061W, strain CKA2, active compounds read low",1
same,normalized growth,"S. cerevisiae deletion strains, locus YOR069W, strain VPS5, active compounds read low",0.992
same,normalized growth,"S. cerevisiae deletion strains, locus YOR070C, strain gyp1, active compounds read low",0.998
same,normalized growth,"S. cerevisiae deletion strains, locus YOR080W, strain dia2, active compounds read low",0.987
same,normalized growth,"S. cerevisiae deletion strains, locus YOR083W, strain WHI5, active compounds read low",0.997
same,normalized growth,"S. cerevisiae deletion strains, locus YOR106W, strain vam3, active compounds read low",0.964
same,normalized growth,"S. cerevisiae deletion strains, locus YOR136W, strain idh2, active compounds read low",0.979
same,normalized growth,"S. cerevisiae deletion strains, locus YOR144C, strain elg1, active compounds read low",1
same,normalized growth,"S. cerevisiae deletion strains, locus YOR184W, strain ser1, active compounds read low",0.964
same,normalized growth,"S. cerevisiae deletion strains, locus YOR265W, strain rbl2, active compounds read low",1
same,normalized growth,"S. cerevisiae deletion strains, locus YOR270C, strain vph1, active compounds read low",0.977
same,normalized growth,"S. cerevisiae deletion strains, locus YOR290C, strain snf2, active compounds read low",1.01
same,normalized growth,"S. cerevisiae deletion strains, locus YOR316C, strain cot1, active compounds read low",0.991
same,normalized growth,"S. cerevisiae deletion strains, locus YPL051W, strain arl3, active compounds read low",0.995
same,normalized growth,"S. cerevisiae deletion strains, locus YPL078C, strain atp4, active compounds read low",0.992
same,normalized growth,"S. cerevisiae deletion strains, locus YPL106C, strain sse1, active compounds read low",0.341 (active)
same,normalized growth,"S. cerevisiae deletion strains, locus YPL240C, strain hsp82, active compounds read low",0.998
same,normalized growth,"S. cerevisiae deletion strains, locus YPL241C, strain CIN2, active compounds read low",0.997
same,normalized growth,"S. cerevisiae deletion strains, locus YPR119W, strain clb2, active compounds read low",0.988
same,normalized growth,"S. cerevisiae deletion strains, locus YPR141C, strain kar3, active compounds read low",0.989
same,normalized growth,"S. cerevisiae deletion strains, locus YPR163C, strain tif3, active compounds read low",0.995
same,normalized growth,"S. cerevisiae deletion strains, locus YPR167C, strain met16, active compounds read low",0.98
same,normalized growth,"S. cerevisiae deletion strains, strain wtn01, active compounds read low",0.981
same,normalized growth,"S. cerevisiae strains, strain wild type, active compounds read low",1
